Experimental data as given in ChEMBL document CHEMBL1961873, “Compounds: GSK PKIS; Assays: Nanosyn kinase panel” (2012).

Legend:
[1] = target: T1, 3-phosphoinositide-dependent protein kinase 1 (Homo sapiens) (UniProt O15530); details: at 0.1 µM;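 also: values are mean inhibition of PDK1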
T1 sequence (whole entry): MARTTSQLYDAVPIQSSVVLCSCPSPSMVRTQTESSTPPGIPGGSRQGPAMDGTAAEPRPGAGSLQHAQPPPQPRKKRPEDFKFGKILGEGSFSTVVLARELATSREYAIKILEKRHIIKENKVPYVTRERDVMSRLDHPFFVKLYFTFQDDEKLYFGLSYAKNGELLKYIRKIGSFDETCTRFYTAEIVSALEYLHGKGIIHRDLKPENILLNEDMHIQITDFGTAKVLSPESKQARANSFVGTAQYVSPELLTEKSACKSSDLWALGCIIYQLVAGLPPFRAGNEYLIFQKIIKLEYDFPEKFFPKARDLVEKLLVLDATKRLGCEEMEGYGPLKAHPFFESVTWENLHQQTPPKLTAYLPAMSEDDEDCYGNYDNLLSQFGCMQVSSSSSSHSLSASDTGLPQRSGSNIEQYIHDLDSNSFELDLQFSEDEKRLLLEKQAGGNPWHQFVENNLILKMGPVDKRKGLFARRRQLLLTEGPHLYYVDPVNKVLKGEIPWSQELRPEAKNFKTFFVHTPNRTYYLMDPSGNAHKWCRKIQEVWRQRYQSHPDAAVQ

[2] = target: cAMP-dependent protein kinase catalytic subunit alpha (Homo sapiens) (UniProt P17612); details: at 0.1 µM
[3] = target: cAMP-dependent protein kinase catalytic subunit alpha (Homo sapiens) (UniProt P17612); details: at 1 µM
[4] = target: Protein kinase C alpha type (Homo sapiens) (UniProt P17252); details: at 0.1 µM
[5] = target: Protein kinase C alpha type (Homo sapiens) (UniProt P17252); details: at 1 µM
[6] = target: Protein kinase C beta type (Homo sapiens) (UniProt P05771); details: at 0.1 µM
Protein kinase C beta type (Homo sapiens), sequence (P05771 2-671 limits assumed): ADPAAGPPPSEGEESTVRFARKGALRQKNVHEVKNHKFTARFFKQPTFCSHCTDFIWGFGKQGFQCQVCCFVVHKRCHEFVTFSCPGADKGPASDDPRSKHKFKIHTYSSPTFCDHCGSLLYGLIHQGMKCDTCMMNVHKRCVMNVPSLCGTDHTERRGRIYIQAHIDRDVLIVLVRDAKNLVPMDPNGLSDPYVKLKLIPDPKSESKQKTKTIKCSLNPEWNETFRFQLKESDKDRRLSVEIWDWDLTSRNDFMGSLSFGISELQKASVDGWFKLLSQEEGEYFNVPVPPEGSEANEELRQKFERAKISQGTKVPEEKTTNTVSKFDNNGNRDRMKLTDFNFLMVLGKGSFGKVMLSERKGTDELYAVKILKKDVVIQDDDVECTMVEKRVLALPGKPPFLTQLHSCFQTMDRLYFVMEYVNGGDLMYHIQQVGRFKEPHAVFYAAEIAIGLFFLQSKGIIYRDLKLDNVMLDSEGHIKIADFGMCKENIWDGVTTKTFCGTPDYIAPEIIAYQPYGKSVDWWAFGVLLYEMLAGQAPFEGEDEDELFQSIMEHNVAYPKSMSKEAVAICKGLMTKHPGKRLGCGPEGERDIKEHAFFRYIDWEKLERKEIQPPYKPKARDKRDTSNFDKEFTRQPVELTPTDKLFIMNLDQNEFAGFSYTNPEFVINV

[7] = target: Protein kinase C beta type (Homo sapiens) (UniProt P05771); details: at 1 µM
[8] = target: Protein kinase C eta type (Homo sapiens) (UniProt P24723); details: at 0.1 µM
Protein kinase C eta type (Homo sapiens), sequence (P24723 whole entry): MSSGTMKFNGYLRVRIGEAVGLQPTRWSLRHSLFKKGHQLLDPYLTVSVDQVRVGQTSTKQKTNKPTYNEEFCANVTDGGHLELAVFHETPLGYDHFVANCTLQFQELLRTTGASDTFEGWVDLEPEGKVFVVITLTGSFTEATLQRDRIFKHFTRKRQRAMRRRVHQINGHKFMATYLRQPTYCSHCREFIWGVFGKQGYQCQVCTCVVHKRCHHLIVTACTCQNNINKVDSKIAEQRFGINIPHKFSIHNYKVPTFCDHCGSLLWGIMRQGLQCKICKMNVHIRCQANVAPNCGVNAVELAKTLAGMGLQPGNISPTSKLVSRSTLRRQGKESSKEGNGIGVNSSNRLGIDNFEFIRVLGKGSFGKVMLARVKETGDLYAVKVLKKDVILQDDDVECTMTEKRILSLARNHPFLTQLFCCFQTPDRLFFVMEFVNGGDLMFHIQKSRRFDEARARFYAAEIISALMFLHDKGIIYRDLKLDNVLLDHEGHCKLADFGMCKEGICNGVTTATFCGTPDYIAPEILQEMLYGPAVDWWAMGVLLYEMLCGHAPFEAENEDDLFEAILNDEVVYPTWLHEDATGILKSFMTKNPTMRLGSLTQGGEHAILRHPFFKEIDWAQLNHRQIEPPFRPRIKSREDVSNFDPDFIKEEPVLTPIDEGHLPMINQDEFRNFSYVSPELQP

[9] = target: Protein kinase C eta type (Homo sapiens) (UniProt P24723); details: at 1 µM
[10] = target: Protein kinase C gamma type (Homo sapiens) (UniProt P05129); details: at 0.1 µM
[11] = target: Protein kinase C gamma type (Homo sapiens) (UniProt P05129); details: at 1 µM
[12] = target: T2, Protein kinase C iota type (Homo sapiens) (UniProt P41743); details: at 0.1 µM
T2 sequence (whole entry): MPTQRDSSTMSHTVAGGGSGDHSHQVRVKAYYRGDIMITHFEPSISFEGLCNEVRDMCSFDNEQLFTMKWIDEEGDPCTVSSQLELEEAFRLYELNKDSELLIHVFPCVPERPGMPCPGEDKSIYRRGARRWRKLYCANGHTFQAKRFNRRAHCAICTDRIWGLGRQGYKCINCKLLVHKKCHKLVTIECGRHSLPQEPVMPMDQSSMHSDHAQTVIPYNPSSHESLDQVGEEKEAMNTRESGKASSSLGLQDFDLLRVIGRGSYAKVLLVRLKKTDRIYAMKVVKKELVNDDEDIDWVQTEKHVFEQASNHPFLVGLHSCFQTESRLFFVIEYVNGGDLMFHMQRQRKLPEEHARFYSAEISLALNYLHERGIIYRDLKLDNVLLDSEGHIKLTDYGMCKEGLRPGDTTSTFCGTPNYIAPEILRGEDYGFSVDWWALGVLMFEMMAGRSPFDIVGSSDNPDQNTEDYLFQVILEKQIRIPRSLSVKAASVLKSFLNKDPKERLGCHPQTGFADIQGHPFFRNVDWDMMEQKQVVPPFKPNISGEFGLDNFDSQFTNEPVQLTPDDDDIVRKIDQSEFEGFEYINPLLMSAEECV

[13] = target: T2, Protein kinase C iota type (Homo sapiens); details: at 1 µM
[14] = target: Protein kinase C theta type (Homo sapiens) (UniProt Q04759); details: at 0.1 µM
Protein kinase C theta type (Homo sapiens), sequence (Q04759 whole entry, looked up): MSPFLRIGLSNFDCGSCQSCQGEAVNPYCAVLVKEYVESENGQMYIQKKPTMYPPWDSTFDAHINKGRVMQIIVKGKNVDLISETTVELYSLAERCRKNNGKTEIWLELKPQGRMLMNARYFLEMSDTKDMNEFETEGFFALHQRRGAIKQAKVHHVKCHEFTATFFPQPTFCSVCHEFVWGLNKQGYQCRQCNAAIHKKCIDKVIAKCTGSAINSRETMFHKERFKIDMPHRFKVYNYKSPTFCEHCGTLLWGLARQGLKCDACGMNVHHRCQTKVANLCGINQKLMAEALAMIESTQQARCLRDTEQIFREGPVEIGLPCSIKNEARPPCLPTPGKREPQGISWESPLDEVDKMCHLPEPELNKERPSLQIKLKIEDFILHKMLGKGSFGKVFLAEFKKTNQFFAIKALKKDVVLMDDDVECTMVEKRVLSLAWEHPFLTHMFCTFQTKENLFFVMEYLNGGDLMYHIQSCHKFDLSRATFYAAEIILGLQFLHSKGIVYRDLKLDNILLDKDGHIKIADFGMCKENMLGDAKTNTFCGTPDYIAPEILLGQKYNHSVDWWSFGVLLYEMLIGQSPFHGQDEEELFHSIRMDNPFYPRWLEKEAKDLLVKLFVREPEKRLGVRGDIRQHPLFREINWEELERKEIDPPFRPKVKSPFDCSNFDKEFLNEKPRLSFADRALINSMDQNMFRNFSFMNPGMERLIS

[15] = target: Protein kinase C theta type (Homo sapiens) (UniProt Q04759); details: at 1 µM
[16] = target: Protein kinase C beta type (Homo sapiens) (UniProt P05771); details: at 0.1 µM; remark: listed apart in the source
[17] = target: Protein kinase C beta type (Homo sapiens) (UniProt P05771); details: at 1 µM; remark: listed apart in the source
[18] = target: T3, Serine/threonine-protein kinase D1 (Homo sapiens) (UniProt Q15139); details: at 0.1 µM
T3 sequence (whole entry): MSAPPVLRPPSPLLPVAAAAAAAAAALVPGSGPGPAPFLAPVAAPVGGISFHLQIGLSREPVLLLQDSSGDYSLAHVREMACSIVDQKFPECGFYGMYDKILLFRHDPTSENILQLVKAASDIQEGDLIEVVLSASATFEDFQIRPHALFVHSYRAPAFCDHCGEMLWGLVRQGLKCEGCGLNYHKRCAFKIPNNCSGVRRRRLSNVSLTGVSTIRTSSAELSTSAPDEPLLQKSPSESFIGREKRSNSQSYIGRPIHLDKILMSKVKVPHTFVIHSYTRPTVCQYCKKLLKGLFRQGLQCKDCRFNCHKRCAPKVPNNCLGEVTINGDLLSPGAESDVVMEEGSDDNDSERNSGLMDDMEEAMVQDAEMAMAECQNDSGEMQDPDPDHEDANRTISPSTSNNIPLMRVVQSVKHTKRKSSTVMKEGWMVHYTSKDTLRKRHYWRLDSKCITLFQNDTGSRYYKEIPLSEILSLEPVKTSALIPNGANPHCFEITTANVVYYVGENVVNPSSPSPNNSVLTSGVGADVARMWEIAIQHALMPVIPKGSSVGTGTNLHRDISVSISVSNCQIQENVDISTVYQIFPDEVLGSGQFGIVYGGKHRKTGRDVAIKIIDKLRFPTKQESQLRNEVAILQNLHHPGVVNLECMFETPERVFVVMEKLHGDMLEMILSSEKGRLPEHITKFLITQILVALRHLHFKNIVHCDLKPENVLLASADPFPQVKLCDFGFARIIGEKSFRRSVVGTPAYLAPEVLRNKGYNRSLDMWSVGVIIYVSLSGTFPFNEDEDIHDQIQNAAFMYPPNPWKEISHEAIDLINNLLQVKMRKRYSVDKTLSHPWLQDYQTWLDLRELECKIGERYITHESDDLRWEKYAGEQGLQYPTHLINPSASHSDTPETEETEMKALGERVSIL

[19] = target: T3, Serine/threonine-protein kinase D1 (Homo sapiens); details: at 1 µM
[20] = target: T4, Serine/threonine-protein kinase D2 (Homo sapiens) (UniProt Q9BZL6); details: at 0.1 µM;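 also: reported percent inhibition values are means, part of the GSK PKIS kinase panel screen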
T4 sequence (whole entry): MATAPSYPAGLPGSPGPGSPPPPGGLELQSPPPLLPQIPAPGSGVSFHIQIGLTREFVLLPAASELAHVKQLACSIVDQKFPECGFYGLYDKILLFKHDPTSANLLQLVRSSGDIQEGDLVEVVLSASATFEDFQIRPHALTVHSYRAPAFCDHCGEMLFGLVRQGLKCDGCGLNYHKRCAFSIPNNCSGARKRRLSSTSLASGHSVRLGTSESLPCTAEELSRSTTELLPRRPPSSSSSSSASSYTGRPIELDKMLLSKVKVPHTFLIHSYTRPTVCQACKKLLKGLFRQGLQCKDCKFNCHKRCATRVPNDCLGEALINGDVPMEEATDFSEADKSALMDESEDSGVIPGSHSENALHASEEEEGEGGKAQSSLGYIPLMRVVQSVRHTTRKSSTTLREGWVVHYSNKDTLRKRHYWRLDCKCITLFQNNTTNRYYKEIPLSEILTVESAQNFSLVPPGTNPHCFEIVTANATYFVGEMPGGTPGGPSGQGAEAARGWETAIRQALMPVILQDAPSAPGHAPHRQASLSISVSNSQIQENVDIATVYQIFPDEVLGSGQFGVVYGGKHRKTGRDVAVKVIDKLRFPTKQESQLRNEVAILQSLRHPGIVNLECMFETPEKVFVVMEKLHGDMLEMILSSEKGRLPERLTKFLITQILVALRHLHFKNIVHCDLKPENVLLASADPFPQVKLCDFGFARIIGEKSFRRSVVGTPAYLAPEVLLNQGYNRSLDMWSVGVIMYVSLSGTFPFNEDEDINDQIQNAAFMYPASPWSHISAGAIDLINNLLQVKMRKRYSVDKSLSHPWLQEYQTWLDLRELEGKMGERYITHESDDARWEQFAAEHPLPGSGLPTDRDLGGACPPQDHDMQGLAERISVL

CNC(=O)c1cncc(/C=C/c2c(Cl)cccc2Cl)c1
inhibition [1]: 0.01% | inhibition [2]: -1.08% | inhibition [3]: -1.47% | inhibition [4]: -3.64% | inhibition [5]: -2.28% | inhibition [6]: 0.07% | inhibition [7]: 0.23% | inhibition [8]: 3.81% | inhibition [9]: 5.49% | inhibition [10]: 0.61% | inhibition [11]: 1.44% | inhibition [12]: 0.96% | inhibition [13]: 0.96% | inhibition [14]: 1.94% | inhibition [15]: 1.94% | inhibition [16]: 0.86% | inhibition [17]: 1.27% | inhibition [18]: 2.34% | inhibition [19]: 5% | inhibition [20]: 1.54%

CCn1c(-c2nonc2N)nc2c(N3CCCC3)nccc21
inhibition [1]: -1.76% | inhibition [2]: -0.34% | inhibition [3]: 1.34% | inhibition [4]: -0.23% | inhibition [5]: 0.84% | inhibition [6]: 0.38% | inhibition [7]: 13.4% | inhibition [8]: 1.82% | inhibition [9]: 11.2% | inhibition [10]: -1.48% | inhibition [11]: 2.66% | inhibition [12]: 0.51% | inhibition [13]: -0.25% | inhibition [14]: -0.32% | inhibition [15]: 0.44% | inhibition [16]: -1.87% | inhibition [17]: 2.46% | inhibition [18]: -0.28% | inhibition [19]: -0.14% | inhibition [20]: -1.19%

Cn1cc(C=C2C(=O)Nc3cccnc32)c2ccccc21
inhibition [1]: 0.63% | inhibition [2]: 0.99% | inhibition [3]: 1.46% | inhibition [4]: 1% | inhibition [5]: 1.29% | inhibition [6]: -0.06% | inhibition [7]: -1.44% | inhibition [8]: 2.86% | inhibition [9]: -0.57% | inhibition [10]: -1.77% | inhibition [11]: -0.93% | inhibition [12]: 0.27% | inhibition [13]: 1.58% | inhibition [14]: -0.39% | inhibition [15]: 0.22% | inhibition [16]: 0.8% | inhibition [17]: 0.8% | inhibition [18]: 2.63% | inhibition [19]: 10.6% | inhibition [20]: 3.33%

Fc1cccc(COc2ccc(Nc3ncnc4cc(-c5ccc[nH]5)sc34)cc2Cl)c1
inhibition [1]: 1.86% | inhibition [2]: -2.47% | inhibition [3]: -0.52% | inhibition [4]: -3.29% | inhibition [5]: -1.9% | inhibition [6]: 1.37% | inhibition [7]: 0.9% | inhibition [8]: 2.87% | inhibition [9]: 4.5% | inhibition [10]: 3.21% | inhibition [11]: 2.69% | inhibition [12]: 1.76% | inhibition [13]: 1.59% | inhibition [14]: 0.25% | inhibition [15]: 2.17% | inhibition [16]: 0.99% | inhibition [17]: 2.94% | inhibition [18]: -0.95% | inhibition [19]: -1.14% | inhibition [20]: -0.92%

COC(=O)Nc1nc2cc(Oc3cccc(NC(=O)Nc4cc(C(F)(F)F)ccc4F)c3)ccc2[nH]1
inhibition [1]: 1.08% | inhibition [2]: 2.29% | inhibition [3]: 4.75% | inhibition [4]: 0.42% | inhibition [5]: 0.96% | inhibition [6]: 0.04% | inhibition [7]: 2.71% | inhibition [8]: 0.61% | inhibition [9]: -1.2% | inhibition [10]: 1.08% | inhibition [11]: 2.09% | inhibition [12]: -0.71% | inhibition [13]: -0.55% | inhibition [14]: -0.27% | inhibition [15]: -0.91% | inhibition [16]: 3.01% | inhibition [17]: 1.79% | inhibition [18]: 0.22% | inhibition [19]: 1.03% | inhibition [20]: 0.66%

COc1cccc(-n2ncc3c(N/N=C/c4cccc(F)c4)ncnc32)c1
inhibition [1]: 1.33% | inhibition [2]: -1.81% | inhibition [3]: -1.91% | inhibition [4]: -3.02% | inhibition [5]: -2.41% | inhibition [6]: 0.85% | inhibition [7]: 1.36% | inhibition [8]: 0.06% | inhibition [9]: 3.37% | inhibition [10]: 2.4% | inhibition [11]: 1.92% | inhibition [12]: 1.95% | inhibition [13]: 1.9% | inhibition [14]: 0.55% | inhibition [15]: 2.23% | inhibition [16]: 1.7% | inhibition [17]: 3.14% | inhibition [18]: -1.15% | inhibition [19]: 0.28% | inhibition [20]: -1.06%

N#Cc1c(NC(=O)c2cccc3ccccc23)sc2c1CCCC2
inhibition [1]: 1.52% | inhibition [2]: 1.59% | inhibition [3]: 1.98% | inhibition [4]: 0.26% | inhibition [5]: 1.22% | inhibition [6]: 1.24% | inhibition [7]: -1.28% | inhibition [8]: 3.52% | inhibition [9]: 3.65% | inhibition [10]: 2.48% | inhibition [11]: 0.67% | inhibition [12]: 1.98% | inhibition [13]: 2.38% | inhibition [14]: 1.69% | inhibition [15]: 0.74% | inhibition [16]: 2.18% | inhibition [17]: 2.04% | inhibition [18]: 4.23% | inhibition [19]: 4.24% | inhibition [20]: 2.17%
